Results on 39 compounds are retold here after PubChem BioAssay (NCI).

Structures are written as SMILES. Several values for one entry are separate records, joined by “and”; a condition that tells them apart may be missing. Equal values may be shown once. This is part of a sample that, as a whole, favours compounds with a hit. Of some 83,000 tested, about 20% had one in any assay.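 Negative percent growth values reflect cell death: -40 means 40% of the cells present at the start died, and -100 means all died.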 Unmarked numbers belong to inactive results. Activity calls are given as the source filed them.

One assay concerns CCRF-CEM leukemia. Description: NCI-60 one-dose screen, 48 h (100 = growth as untreated, 0 = no growth, -100 = all killed). Particulars: 10 µM. The protocol: Growth inhibition of the CCRF-CEM human tumor cell line is measured as a screen for anti-cancer activity. Cells are grown in 96 well plates and exposed to the test compound for 48 hours. Compounds are tested at a single concentration, which is 10^-5 M for most compounds. The reported endpoint is percent growth (GI% or GIPRCNT), where numbers from 0 - 100% represent growth inhibition, and numbers from -100% - 0 represent cell death. For example, a value of 40 represents 60% growth inhibition. A value of 0 means no net growth occurred over the course of the experiment. A value of -40 indicates 40% of cells at the beginning of the experiment died by the end of the experiment. A value of -100 means all cells are dead at the end of the experiment.
NCI-60 Human Tumor Cell Lines Screen was performed using the standard one-dose NCI protocol, which is described in more detail at https://dtp.cancer.gov/discovery_development/nci-60/default.htm.
Compounds with GIPRCNT values below 10 were considered active. Activity score was based on GIPRCNT using the following formula: […]
Score is 0 for GIPRCNT values of 100 or above, 50 for GIPRCNT values of 0, and 100 for GIPRCNT values of -100.
Take `CCN(Cc1ccccc1)c1ccc(/C=C2\COc3ccccc3C2=O)cc1`: the growth was 104%.

Still in this assay, the particulars now being: 10 µM unless noted.
In the case of `Cc1c(C(=O)OCCCCOC(=O)c2c(C)n(C)c3scc[n+]23)[n+]2ccsc2n1C`, the growth was 96.4%. As to `O=C(/C=C/c1ccc(Cl)s1)c1ccc(Cl)s1`, the growth is 94.8% and 90.7%.

Take `Nc1nc2ccccc2c2c(=O)c3ccc(Cl)cc3sc12`: the growth is 94.5%. Same read-out and setting: next, `N#C/C(=C\c1ccccc1Cl)c1cc2ccccc2[nH]1`: -4.12% (active). On the same count and under the same terms, next, `Cc1cc(N2CCN(CC(=O)Nc3ccc4c(ccn4Cc4ccccc4)c3)CC2)nc(N2CCCCCC2)n1`: 46.2%; `NNCCc1ccccc1`: 90.9% and 106%; `O=C(c1ccc(Nc2nccc(NCCCNc3ccnc4cc(Cl)ccc34)n2)cc1)N1CCCCC1`: 37.1%. On the same count and under the same terms, the same measure for `CCCN1C(=O)/C(=c2\sc3n(c2=O)NC2C(N=3)N(CC)C(=O)N2CC)c2ccccc21` (stereo not given): 25.1%.

For the compound `COc1cc2nc3cc([N+](=O)[O-])ccc3c(NCCNCC(C)(C)O)c2cc1OC`, the growth was 0.0876% (active).

As for `Cc1nnc(NS(=O)(=O)c2ccc(N=Nc3ccc(N)nc3N)cc2)s1`, the growth was 100% and 105%.

On to `Nc1ncnc2c1C(c1ccc([N+](=O)[O-])cc1)c1sc3c(F)cccc3c1O2` (stereo not given), for which the growth is 94.3%. The same measure, in the same setting: next, `Cn1ccnc1CN1CCSC(C(=O)Nc2ccccc2)C1` (stereo not given): 80.9%; `Cc1n(Cc2ccc3ccccc3c2)c(Cl)c(Cl)[n+]1Cc1ccc2ccccc2c1`: 14%. The same measure, in the same setting: the same measure for `Cc1nc2sc(C(=O)Nc3cccc(Cl)c3C)c(N)c2cc1C(O)c1ccccc1` (stereo not given): 20.4%.

For `O=C(NNc1ccccc1)c1ncc[nH]1`, the growth is 32.7%.

With `O=C(CN1C(=O)S/C(=C\C(Cl)=C\c2ccccc2)C1=O)NCCCn1ccnc1`, the growth was 5.11% (active). The same measure, in the same setting: the same measure for `COc1ccc(C2=C(CN)C(O)NC(=NCC(=O)c3ccc4ccccc4c3)N2)cc1` (stereo not given): 110%. On the same count and under the same terms, the same measure for `O=C1C(=C(O)c2ccccc2)C(=O)c2ccccc21`: 73.7%; for `COC(=O)N/N=C/c1c[n+]([O-])c2ccccc2[n+]1[O-]`: 94%. On the same count and under the same terms, next, `NC1=CC(=O)c2cccnc2C1=O`: -24.3% (active); `CONC1=Nc2cc(NC(N)=NCc3ccccc3)c(N(C)C3CCCCC3)cc2OC1`: 68.2%. Turning to `C=C(C)[C@@H]1CC[C@]2(C)[C@H](CC(=O)N[C@H]3[C@@H]4C[C@](C)(C(=O)OC)CC[C@]4(C)CC[C@]32C)[C@@]1(C)CCC#N`, the growth is 75.1%. The same measure, in the same setting: the same measure for `C#CCOc1cccc(Nc2ncc3ncn(C4CCN(C(=O)CCl)C4)c3n2)c1` (stereo not given): -16.6% [6.25 µM] (active); for `Cc1ccc(C(=O)Nc2nc3c(s2)CN(Cc2ccccc2)CC3)cn1`: 85.5%. Same read-out and setting: next, `CC12OC(CC(O)C1O)n1c3ccccc3c3c4c(c5c6ccccc6n2c5c31)C(=O)N(CCN1CCOCC1)C4=O` (stereo not given): 16.4%.

Regarding `N=C(N)SCc1c2ccccc2c(CSC(=N)N)c2ccccc12`, the growth is 6.24% (active).

Regarding `CCN(CC)CC(=O)Nc1ccc2ncnc(Nc3ccc(Oc4cccc(F)c4)c(Cl)c3)c2c1`, the growth is 46.8%. Same read-out and setting: the same measure for `Cc1cccc(-c2nnc(SCC(=O)Nc3ncc(Cc4ccccc4)s3)n2N2C(=O)CSC2=S)c1`: 76.5%; for `CCCCCCCCCCCCCCCC(=O)O[C@@H]1[C@@H](O)[C@@H](O)C([C@H](NC(=O)[C@@H]2C[C@@H](CCC)CN2C)[C@H](C)Cl)O[C@@H]1SC` (stereo not given in full): 101%; for `O=C1OCC2=C1C(c1cccc(C(F)(F)F)c1)c1cc3c(cc1N2CCO)CCC3` (stereo not given): 6.63% (active). Take `C=C(c1ccc(C(=O)O)cc1)c1cc2c(cc1C)C(C)(C)CCC2(C)C`: the growth is 60.4% and 90%. `Clc1ccc(Nc2nc(Nc3ccc(Cl)cc3)nc(Nc3ccc(-c4cc(-c5cccc(Cl)c5)on4)cc3)n2)cc1`: the growth is 61%.

Regarding `Cn1c(=O)c2c(nc(Nc3cc(=O)[nH]c(=O)[nH]3)n2Cc2ccccc2)n(C)c1=O`, the growth is 95.1%. Same read-out and setting: next, `C=C(CNCCO)[C@@H]1CC[C@]2(CO)CC[C@]3(C)[C@H](CC[C@@H]4[C@@]5(C)CCC(NCCc6ccc(O)cc6)C(C)(C)[C@@H]5CC[C@]43C)[C@@H]12` (stereo not given in full): -28.5% (active); `Cc1nc2sc(C(=O)Nc3cccc4ncccc34)c(N)c2cc1C(C)O` (stereo not given): 54.4%; `COc1ccc(-c2nn3c(-c4cc(F)c(Cl)cc4Cl)nnc3s2)cc1`: 9.61% (active). Still for that read-out and setting: next, `CC1(C)C(N)=Nc2cc(OCCCN3Cc4ccc(OCCc5cn(CC(=O)N6CCC(CCN7CCCC7)CC6)nn5)cc4C3)c(OCC3CC3)cc21`: 96.2%; `O=C(NCc1cccnc1)/C(=C\c1ccc(Br)cc1)S(=O)(=O)c1ccccc1`: 25.2%.

Still in this assay, the particulars now being: 100 µM.
`CCN(Cc1ccccc1)c1ccc(/C=C2\COc3ccccc3C2=O)cc1`: the growth is 15%.
